The structures appear in SMILES notation. The whole screen tested about 1,200 compounds, of which about 15 (1%) were called active. About 7% were inconclusive and are not listed. This is one part of a sample in which actives are shown more often than they occur. The call rests on the fitted dose curve; in most records, active means well fitted activation curve with a large enough effect; inconclusive means small, poorly fitted or top-dose-only effect; inactive means flat fitted curve, though single readings scatter.

The source of these data is PubChem BioAssay AID588463 (National Center for Advancing Translational Sciences (NCATS), 2011).

For this experiment, the target named is Beta-2 adrenergic receptor (Homo sapiens) (UniProt P07550). Kind of experiment: qHTS assay of beta-arrestin-biased ligands of beta2-adrenergic receptor: Hit Validation.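 Further: plate controls were DMSO for no effect and maximal isoproterenol or metaproterenol response for full effect.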 The conditions noted are these: cell-based beta-arrestin recruitment to beta2AR; Potency: activation; series mostly up to 46.1 µM; activation: at the top concentration. From the text: The concept of biased agonism is an emerging concept of molecular pharmacology which proposes that seven transmembrane receptors (7TMRs) or G protein-coupled receptors (GPCRs), exist in multiple signaling conformations and complexes and that ligands (either agonists or antagonists) can induce signaling biased responses for distinct signal transduction cascades.
Chain of Beta-2 adrenergic receptor (Homo sapiens) (P07550 whole entry, looked up): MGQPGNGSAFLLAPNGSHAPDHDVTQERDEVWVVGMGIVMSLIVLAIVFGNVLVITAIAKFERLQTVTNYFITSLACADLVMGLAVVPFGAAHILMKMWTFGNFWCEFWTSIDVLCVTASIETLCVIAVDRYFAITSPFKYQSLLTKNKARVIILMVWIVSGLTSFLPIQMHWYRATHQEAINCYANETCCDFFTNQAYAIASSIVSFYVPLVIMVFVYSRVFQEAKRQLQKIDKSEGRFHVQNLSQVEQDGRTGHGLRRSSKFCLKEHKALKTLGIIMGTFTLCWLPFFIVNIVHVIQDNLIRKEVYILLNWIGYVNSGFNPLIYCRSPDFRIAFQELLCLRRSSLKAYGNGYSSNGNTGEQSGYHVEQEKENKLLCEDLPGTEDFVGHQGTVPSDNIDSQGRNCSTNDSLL
Furthermore, accumulating evidence over the last decade has drawn attention to a novel function of beta-arrestins as signal transducers that scaffold various signaling molecules upon activation of 7TMRs. […] This beta-arrestin-biased signaling presumably leads to distinct physiological outcomes from those by G protein activation.
Additionally, the active receptor conformations which […] on this beta-arrestin signaling are likely different from those activating G protein signaling
The goal of this screening project will be to discover and optimize novel beta-arrestin-biased ligands for beta2-AR signaling. A luminescent cell-based assay for beta2-AR-mediated agonism, known as the Tango assay, has been validated in which ligand binding of a recombinant beta2-AR and subsequent recruitment of a recombinant beta-arrestin lead to the release of the transcriptional activator tTA, which upregulates transcription of a tTA-responsive luciferase gene.
NIH Molecular Libraries Probe Production Network [MLPCN]
NIH Chemical Genomics Center [NCGC]
PI: Bryan Roth (UNC) and Bob Lefkowitz (Duke)
NCGC Assay Protocol Summary:
Tango cells were dispensed into white, solid, tissue-culture-treated 1536-well plates at 1500 cells/well in DMEM, containing 1% fetal bovine serum (FBS). Then, 23 nL of compounds or DMSO were delivered to each well using a pin tool. Plates were incubated at 37 degrees C, 5% CO2 for 18 hr. Then 2.5 uL luminescent substrate mix (in-house prepared: 150 mM Tris-Cl, pH 7.6, 3 mM MgCl2, 1% Triton X-100, 5 mM DTT, 0.5 mM CoA, 0.15 mM ATP, 0.44 mM D-luciferin, final concentrations) was added to each well. Plates were then incubated for 15 minutes at room temperature, and subsequently measured on a ViewLux plate reader for luminescent signal using a clear filter with a 10 second exposure and 2x binning. The %Activity was determined from the corrected luminescence values.
Concentration-response curves were fitted to the signals arising from the resulting luminescence. The concentration-effect curves were then classified based on curve quality (r2), response magnitude and degree of measured activity, and compounds were subsequently categorized based on their curve class.
Keywords: biased agonism, beta2-AR, beta-arrestin, GPCR, 7TMR, Tango, luminescence, MLSMR, MLPCN, NIH Roadmap, qHTS, NCGC
(qHTS replaces the single test concentration by a dilution series.)
As for `COc1cccc(NC(=S)N/N=C2\CC(C)(C)Oc3ccc(O)cc32)c1`, the “activation” value was -2.24% (inactive).
As for `O=C(N/N=C\C=C\c1ccco1)C1COc2ccccc2O1` (stereo unspecified), the figure is -2.32% (inactive); as for `CCc1cc(=O)oc2cc3occ(C)c3cc12`, -1.07% (inactive); as for `CC(=O)Oc1ccc2cc(-c3ccccc3)c(=O)oc2c1`, -2.83% (inactive).
`CCOC(=O)C1=C(C)N(c2ccc(OC)cc2)C(=O)/C1=C\c1ccc(O)c(OCC)c1`: the “activation” value was 6.03% (inactive).
As for `CC(=O)N(c1ccccc1)C(C)c1nc(C#N)c(C#N)nc1C` (stereo unspecified), the figure is -1.35% (inactive); as for `Cc1cccnc1NC(=S)Nc1ccc(Br)cc1Cl`, -1.9% (inactive); as for `O=C(NCCN1CCOCC1)c1ccccc1Cl`, 0.534% (inactive).
`CCOC(=O)C1=C(C)N=c2s/c(=C3/C(=O)Nc4ccccc43)c(=O)n2C1c1ccc(C)cc1` (stereo unspecified): the “activation” value is -2.56% (inactive).
To `CCOC(=O)c1c(C)[nH]c(N=Nc2ccc(C)cc2C)c1C` belongs -10.2% (inactive); to `CNc1sc(C(=O)c2ccccc2F)c(N)c1-c1nc2ccccc2s1`, -1.71% (inactive); to `O=C(c1cccs1)N1N=C(c2ccccc2)CC1c1ccc(O)cc1` (stereo unspecified), 6.49% (inactive).
To `COc1ccc(/C=N/OC/C(O)=C(\C#N)c2nc3ccccc3[nH]2)cc1OC` belongs -2.21% (inactive).
For the compound `CC(=O)c1ccc(N2CCN(C(=O)C3CCCN(S(=O)(=O)c4c(C)[nH]c(=O)[nH]c4=O)C3)CC2)cc1` (stereo unspecified), the “activation” value is -4.9% (inactive).
As for `COc1ccc(N(CC(=O)N2CCCC2)S(C)(=O)=O)cc1`, the figure is -3.72% (inactive); as for `CC(=O)c1sc(Nc2nc3ccc(F)cc3s2)nc1C`, -2.59% (inactive).
Regarding `COc1ccc(C2CC(c3ccccc3)=NN2C(=O)COC(=O)c2cccc(N)c2)cc1` (stereo unspecified), the “activation” value was 7.98% (inactive).
To `Cc1cccc(-n2ncc3c(Nc4c(C)n(C)n(-c5ccccc5)c4=O)ncnc32)c1` belongs -4.29% (inactive); to `COC(=O)C1=C(C)NC(=S)NC1c1ccc(-c2cc(Cl)ccc2Cl)o1` (stereo unspecified), -1.05% (inactive); to `CCC1(C)Cc2ccccc2C(=S)N1` (stereo unspecified), -3.36% (inactive).
To `COc1ccccc1NC(=S)N/N=C1\CC(C)(C)Oc2ccc(O)cc21` belongs -1.77% (inactive); to `Cc1ccccc1OCC(=O)N/N=C/c1sc(=O)n(Cc2cccc(C(=O)O)c2)c1Cl`, -1.41% (inactive).
As for `CC(C)C(=O)COc1c2occc2cc2ccc(=O)oc12`, the “activation” value is -4.07% (inactive).
As for `O=C(CNc1cccc(Cl)c1)c1ccc(Br)cc1`, the figure is -2.41% (inactive).
With `O=C(N/N=C/c1ccc(-c2ccccc2[N+](=O)[O-])o1)[C@H]1C[C@@H]1c1ccccc1`, the “activation” value was 4.62% (inactive).
As for `CCN1C(=O)C(CC(=O)Nc2ccc(OC)cc2)N(CCN2CCOCC2)C1=S` (stereo unspecified), the figure is -0.784% (inactive).
To `CCOc1ccccc1C1C2CCCCC2(O)CCN1C(=O)c1cccs1` (stereo unspecified) belongs 5.71% (inactive); to `O=C(O)c1ccc(C2Nc3ccccc3C(=O)N2Cc2ccccc2)cc1` (stereo unspecified), -0.733% (inactive); to `COc1ccccc1NS(=O)(=O)c1cc(NC(=O)CNC(=O)c2ccc(C)s2)ccc1Cl`, -2.81% (inactive).
Regarding `Cc1ccc(S(=O)(=O)Nc2cccnc2)cc1`, the “activation” value was -2.88% (inactive).
As to `S=c1[nH]c(-c2ccccc2)cn1/N=C/c1cccs1`, the “activation” value is -3.12% (inactive).
Consider `CC(c1ccccc1)n1c(-c2ccc(C(C)(C)C)cc2)n[nH]c1=S` (stereo unspecified), for which the “activation” value was -2.9% (inactive).
To `O=C(N/N=C/C(Br)=C\c1ccccc1)c1n[nH]c2c1CCC2` belongs 0.218% (inactive).
To `CC(=O)Nc1nonc1NC(=O)CSc1nc2ccccc2o1` belongs -7.81% (inactive); to `Cc1nc(C)c(CC(=O)N/N=C/c2ccc(O)cc2)c(=O)[nH]1`, -2.66% (inactive).
As for `COc1ccc(NC(=O)c2cc3c(-c4ccc(OC)c(OC)c4)nn(C)c3s2)cc1OC`, the figure is -0.0302% (inactive).
Consider `CCC(=O)Nc1cccc(-c2nnc(SCC(=O)c3ccccc3)n2C)c1`, for which the “activation” value is -3.27% (inactive).
Turning to `FC(F)(F)c1nc2ccccc2nc1N/N=C\c1ccccc1`, the “activation” value is -2.93% (inactive).
As for `S=C(N/N=C/c1ccc(Cl)c(Cl)c1)Nc1ccccc1Cl`, the figure is -4.07% (inactive); as for `CC(=O)N1CCN(CC(=O)c2ccc(Br)cc2)CC1`, -1.68% (inactive).
On to `CCCCCC1CCC(c2n[nH]c(=S)n2C)CC1` (stereo unspecified), for which the “activation” value was -5.76% (inactive).
As for `CCCn1c(Nc2nc3ccccc3n2C)nc2ccccc21`, the “activation” value was -2.95% (inactive).
As for `CCOC(=O)N1CCN(Cc2c(F)cccc2F)CC1`, the figure is -2.4% (inactive); as for `Cc1ccc(CN2CCSCC2)c(C)c1`, -2.68% (inactive); as for `COc1ccc2c(c1)c1ncn(CCN3CCCCC3)c(=O)c1n2C`, -0.19% (inactive).
As for `CC(NC(=O)NNC(N)=S)(C(F)(F)F)C(F)(F)F`, the figure is -2.46% (inactive); as for `CCN(C(=O)Cn1c(Cl)nc2c1c(=O)n(C)c(=O)n2C)C1CCCCC1`, -1.79% (inactive); as for `O=C(CN1CCN(Cc2ccccc2)CC1)c1ccc(Br)cc1`, -2.66% (inactive).
In the case of `CN1CCN(C(c2cccnc2)c2ccc3cccnc3c2O)CC1` (stereo unspecified), the “activation” value was -0.879% (inactive).
Take `Cc1cccc(NNC(=S)Nc2c(C)cccc2C)c1`: the “activation” value is -0.528% (inactive).
Consider `O=C(NCCOc1cccnc1)C1CCC(=O)N(Cc2ccccc2F)C1` (stereo unspecified), for which the “activation” value is -3.24% (inactive).
Regarding `C/C(=N\NC(=S)NCc1ccccc1)c1ccc2ccccc2c1OC(F)F`, the “activation” value is -2.23% (inactive).
To `C/C(=N\NC(=S)NCCc1ccccc1)c1ccc(Cl)cc1Cl` belongs -2.3% (inactive); to `COc1ccc(CN2CCCC(C(=O)c3ccc(SC)cc3)C2)cc1Cn1cccn1` (stereo unspecified), 0.256% (inactive).
Turning to `CNC(=S)N/N=C/c1c(C)cccc1Cl`, the “activation” value was -3.5% (inactive).
Consider `COc1ccc(N2C(=O)C3C(C2=O)C(C(=O)c2ccccc2)N2CCCC32)cc1` (stereo unspecified), for which the “activation” value is -0.0662% (inactive).
